For 14 compounds, growth results are on record in PubChem BioAssay (NCI).

Test systems include NCI-H23 lung; NCI-H226 lung; NCI-H322M lung; HOP-62 NSCLC; NCI-H460 lung; HOP-92 NSCLC; NCI-H522 lung; A549/ATCC NSCLC; 786-0 renal; COLO 205 colon.
Assay in all cases: NCI-60 one-dose screen, 48 h (100 = growth as untreated, 0 = no growth, -100 = all killed)
What all share (conditions): 10 µM unless noted

Compounds without any hit were thinned out: in the full panel of roughly 83,000, 20% have a hit.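 Results are percent growth after 48 hours of single-concentration exposure. 100 means growth as in untreated cells, lower positive values show inhibition; negative values down to -100 show cell death.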 A number with no mark means an inactive call. The source made the active and inactive calls. Rule for the calls: active = growth percent below 10; inactive = the rest.

As to `O=C(/C=C/c1ccc(B(O)O)cc1)/C=C/c1ccc(B(O)O)cc1`, the growth was 62.4% in the test with NCI-H23 lung; 78.1% with NCI-H226 lung; 80.9% in the test with NCI-H322M lung; 105% with HOP-62 NSCLC; 57.5% in the test on NCI-H460 lung; 82.6% with HOP-92 NSCLC. Besides, the growth in the test with NCI-H522 lung is 72.4%; in the test on A549/ATCC NSCLC, 41.4%; with 786-0 renal, -72.5% (active); in the test with COLO 205 colon it was 36.8%.
Turning to `O=C(/C=C\c1ccc2ccccc2n1)c1cc(Cl)ccc1O`, the growth in the test with NCI-H23 lung is 63.2%; with NCI-H226 lung, 58.7%; in the test on NCI-H322M lung it was 86.1%; in the test on HOP-62 NSCLC, 97.8%; in the test with NCI-H460 lung it was 78.9%; in the test on HOP-92 NSCLC it was 52.3%. For the same compound, the growth with NCI-H522 lung is 94.8%; in the test on A549/ATCC NSCLC, 104%; in the test with 786-0 renal, 75.4%; in the test with COLO 205 colon, 115%.
As for `CN1CCCCC1CCN1c2ccccc2Sc2ccc(Br)cc21` (stereo not given), the growth in the test on NCI-H23 lung is 77.4%; with NCI-H226 lung it was 89.9%; with NCI-H322M lung it was 59.1%; in the test with HOP-62 NSCLC it was 85.7%; in the test on NCI-H460 lung, 64.9%; with HOP-92 NSCLC, 45.5%. In addition, the growth was 62.9% in the test on NCI-H522 lung, 67.5% in the test on A549/ATCC NSCLC, 55% in the test on 786-0 renal and 51.5% in the test with COLO 205 colon.
With `O=C1c2c[n+](Cc3ccccc3)ccc2-c2nc3ccccc3c3ccnc1c23`, the growth with NCI-H23 lung was -32.8% (active); in the test with NCI-H226 lung it was -92.2% (active); with NCI-H322M lung, -17.8% (active); with HOP-62 NSCLC it was -27.2% (active); in the test on NCI-H460 lung, -55% (active); in the test on HOP-92 NSCLC, -45.4% (active). Also, the growth in the test on NCI-H522 lung was -66.3% (active); in the test on A549/ATCC NSCLC, -26.1% (active); in the test with 786-0 renal, -5.78% (active); in the test on COLO 205 colon, -90.1% (active).
Take `N#Cc1c2c(nc3n[nH]c(N)c13)CCCC2`: the growth in the test with NCI-H23 lung is 99.6%; with NCI-H226 lung, 110%; with NCI-H322M lung it was 128%; in the test with HOP-62 NSCLC, 100%; in the test with NCI-H460 lung, 108%; in the test on HOP-92 NSCLC, 79%. Further, the growth with NCI-H522 lung was 104%; in the test with A549/ATCC NSCLC, 108%; in the test on 786-0 renal it was 106%; with COLO 205 colon it was 148%.
As for `C=C1C(=O)O[C@H]2[C@H]1CC/C(Cn1cc(Cc3c[nH]c4ccccc34)nn1)=C\CC[C@@]1(C)O[C@@H]21`, the growth in the test on NCI-H23 lung is 37.1%; in the test on NCI-H226 lung, 79.7%; in the test with NCI-H322M lung, 85.1%; in the test with HOP-62 NSCLC it was 76.7%; in the test with NCI-H460 lung, 79.7%; with HOP-92 NSCLC, -8.55% (active). Besides, the growth in the test with NCI-H522 lung is -79.2% (active); with A549/ATCC NSCLC it was 57.9%; in the test with 786-0 renal, -9.3% (active); in the test with COLO 205 colon it was -68.1% (active).
Consider `O=C(Nc1ccc(F)cc1)Nc1ccc(CCO)cc1`, for which the growth was 104% in the test on NCI-H23 lung; 107% in the test with NCI-H226 lung; 97.7% in the test with NCI-H322M lung; 116% with HOP-62 NSCLC; 106% with NCI-H460 lung; 103% with HOP-92 NSCLC. In addition, the growth was 93.8% with NCI-H522 lung, 91.4% in the test on A549/ATCC NSCLC, 109% in the test with 786-0 renal and 132% with COLO 205 colon.
Turning to `Cc1ccc(NC(=O)c2sc3nc4c(cc3c2N)C(=O)CCC4)cc1C`, the growth was 32.7% in the test with NCI-H23 lung; 80.2% in the test with NCI-H226 lung; 42.5% in the test on NCI-H322M lung; 23.5% with HOP-62 NSCLC; 7.88% (active) in the test on NCI-H460 lung; 90.8% with HOP-92 NSCLC. The growth was -9.22% (active) in the test on NCI-H522 lung, 19.5% in the test with A549/ATCC NSCLC, 37.4% in the test with 786-0 renal and -25.2% (active) with COLO 205 colon.
As for `S=c1[nH]nc(CSc2ncnc3c2c(-c2ccccc2)cn3-c2ccc(Cl)cc2)o1`, the growth was 92.7% in the test with NCI-H23 lung; 89.5% in the test on NCI-H226 lung; 97.9% with NCI-H322M lung; 91% in the test on HOP-62 NSCLC; 99.4% with NCI-H460 lung; 92.9% in the test with HOP-92 NSCLC. Also, the growth in the test on NCI-H522 lung is 89.5%; in the test with A549/ATCC NSCLC, 98.5%; in the test with 786-0 renal it was 102%; with COLO 205 colon, 99.1%.
Regarding `COc1ccc(/C=C2\N=C3Sc4cc(Cl)ccc4C(=O)N3C2=O)cc1`, the growth was 96% in the test on NCI-H23 lung; 83% with NCI-H226 lung; 95.8% with NCI-H322M lung; 103% in the test on HOP-62 NSCLC; 104% with NCI-H460 lung; 82.6% with HOP-92 NSCLC. Besides, the growth in the test with NCI-H522 lung was 87.5%; in the test on A549/ATCC NSCLC, 96.4%; in the test with 786-0 renal, 101%; in the test on COLO 205 colon, 105%.
In the case of `Cc1ccccc1CCO`, the growth was 100% with NCI-H23 lung; 93.7% with NCI-H226 lung; 90.8% with NCI-H322M lung; 89.1% in the test on HOP-62 NSCLC; 105% with NCI-H460 lung; 104% in the test on HOP-92 NSCLC. Also, the growth is 76.2% in the test with NCI-H522 lung, 85.4% in the test with A549/ATCC NSCLC, 100% in the test with 786-0 renal and 92.7% in the test on COLO 205 colon.
Take `CCCCCCCCCC(=O)Oc1ccc(/C(=C(/C)c2ccccc2)c2ccc(OCCN3CCCC3)cc2)cc1`: the growth in the test on NCI-H23 lung is 26.8%; in the test on NCI-H226 lung, 65.7%; with NCI-H322M lung, 32.8%; in the test on HOP-62 NSCLC, -1.82% (active); in the test on NCI-H460 lung, -7.47% (active); in the test on HOP-92 NSCLC it was -19% (active). Also, the growth with NCI-H522 lung is -26.3% (active); in the test on A549/ATCC NSCLC, 11.3%; with 786-0 renal, -58.6% (active); in the test on COLO 205 colon it was -57.1% (active).
For `CN1CCN(Cc2ccc(NC(=O)c3cncc(C#Cc4cnc(N)c5cccnc45)c3)cc2C(F)(F)F)CC1`, the growth in the test on NCI-H23 lung is 11.4%; with NCI-H226 lung it was -18.6% (active); with NCI-H322M lung it was 26.4%; with HOP-62 NSCLC, -0.449% (active); in the test with NCI-H460 lung, 7.81% (active); in the test with HOP-92 NSCLC, -26.2% (active). Further, the growth in the test on NCI-H522 lung was 28.4%; in the test on A549/ATCC NSCLC it was 29%; in the test on 786-0 renal it was 32.8%; in the test with COLO 205 colon, -20.5% (active).
Consider `CCN(CC)CCCC(C)N/C(=C1\C(=O)NC(=O)\C1=C(/NC(C)CCCN(CC)CC)c1cccc(OC)c1)c1cccc(OC)c1` (stereo not given), for which the growth in the test on NCI-H23 lung was -22% (active); in the test on NCI-H226 lung it was -21.3% (active); with NCI-H322M lung it was -49.6% (active); in the test on HOP-62 NSCLC, -6.86% (active); in the test with NCI-H460 lung, -38.1% (active); with HOP-92 NSCLC it was -1.22% (active). For the same compound, the growth is -74.9% (active) with NCI-H522 lung, -52.9% (active) with A549/ATCC NSCLC, 9.02% (active) in the test on 786-0 renal and -62.9% (active) with COLO 205 colon.
